# PubChem BioAssay (NCATS)
# Records with an inconclusive call do not appear. Active and inactive are the calls of the source. Calls come from the whole dose curve; as a rule, active = well fitted curve in the direction sought with a large enough effect; inconclusive = small, poorly fitted or top-dose-only effect, or another doubt; inactive = no such curve, though single readings can be large; an effect the other way counts as inactive or inconclusive.
# How the values were obtained:
# [1] = molecular target: Furin (Homo sapiens) (UniProt P09958); assay: Furin counterscreen qHTS for Zika virus inhibitors (AID 1347149); note: nearly all actives have a fitted effect of over 70% in size
# Furin (Homo sapiens), sequence (P09958 whole entry, looked up): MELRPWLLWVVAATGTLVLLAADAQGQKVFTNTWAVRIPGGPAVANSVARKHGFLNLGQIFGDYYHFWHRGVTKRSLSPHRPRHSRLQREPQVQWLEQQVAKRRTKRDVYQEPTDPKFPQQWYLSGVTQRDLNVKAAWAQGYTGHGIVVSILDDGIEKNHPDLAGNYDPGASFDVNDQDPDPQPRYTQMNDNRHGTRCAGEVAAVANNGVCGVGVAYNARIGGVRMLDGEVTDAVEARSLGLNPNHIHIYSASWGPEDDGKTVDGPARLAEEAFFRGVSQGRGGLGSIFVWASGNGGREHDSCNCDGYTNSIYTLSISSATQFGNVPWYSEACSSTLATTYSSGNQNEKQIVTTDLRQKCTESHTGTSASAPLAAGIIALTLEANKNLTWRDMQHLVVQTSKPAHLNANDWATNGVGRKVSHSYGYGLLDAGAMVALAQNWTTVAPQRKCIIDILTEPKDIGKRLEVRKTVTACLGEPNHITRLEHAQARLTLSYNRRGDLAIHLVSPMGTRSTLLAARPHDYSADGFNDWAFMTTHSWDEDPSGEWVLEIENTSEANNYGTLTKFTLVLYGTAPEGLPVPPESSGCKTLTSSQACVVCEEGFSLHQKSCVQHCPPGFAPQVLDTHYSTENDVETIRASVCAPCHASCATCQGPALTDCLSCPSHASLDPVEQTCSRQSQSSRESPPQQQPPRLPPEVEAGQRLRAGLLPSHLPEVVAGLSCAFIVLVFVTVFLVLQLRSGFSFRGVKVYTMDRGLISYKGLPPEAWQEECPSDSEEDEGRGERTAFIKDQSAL
# Procedure, shortened: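 Fluorogenic cleavage of BOC-RVRR-AMC (2 microM final, Km ~15 µM) was monitored (ex 340, em 450 nm) at 37C after 15 min RT preincubation of 5 nM furin with compounds in HEPES pH 7.0 buffer with CaCl2 and Triton X-100. Percent inhibition was fitted to a 4-parameter Hill curve.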
# [2] = system: Zika virus NS2B-NS3 protease (linked construct); assay: Confirmatory screen NINDS AMC qHTS for Zika virus inhibitors (AID 1347152); note: nearly all actives have a fitted effect of over 70% in size
# Procedure, shortened: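 Concentration-response confirmation used the NINDS linked protease (NS2B hydrophilic domain joined to NS3 protease domain), 1 nM, with a 15-min compound preincubation. Substrate, Nle-KRR-AMC at 10 microM, was read by UV fluorescence before and after 15 min.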
# [3] = Confirmatory screen GU Rhodamine qHTS for Zika virus inhibitors qHTS (AID 1347157); details: purified enzyme assay, Rhodamine110 substrate fluorescence, 15 min; note: nearly all actives have a fitted effect of over 70% in size
# Procedure, shortened: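 Unlinked NS2B/NS3, 25 nM; Rhod110 peptide, 1.5 microM; compounds, up to 114 microM. Reaction run 15 min at RT in 10 mM Tris-HCl pH 8.0, 0.01% Tween 20; kinetic fluorescence change fitted with a 4-parameter Hill model.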
# [4] = system: Zika virus NS2B-NS3 protease (unlinked complex); assay: Confirmatory screen GU AMC qHTS for Zika virus inhibitors (AID 1347153); details: Recombinant NS2B-NS3 protease, AMC substrate fluorescence;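 note: enzyme at 25 nM with substrate at 10 µM below its Km of 18.3 µM; nearly all actives have a fitted effect of over 70% in size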
# Procedure, shortened: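 Fluorescence change (ex 340/em 450 nm) over 15 min, ~20% substrate conversion, normalized to no-inhibitor and no-enzyme controls, then Hill-fitted. Unlinked protease at 25 nM; AMC peptide 10 µM.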
# [5] = system: Zika virus NS2B-NS3 protease (unlinked); assay: Optimization of GU AMC qHTS for Zika virus inhibitors: Unlinked NS2B-NS3 protease assay (AID 1347151); details: recombinant ZIKV NS2B-NS3 protease, fluorogenic AMC substrate; note: nearly all actives have a fitted effect of over 80% in size
# Procedure, shortened: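 In this qHTS, compounds acted on 25 nM unlinked Zika NS2B–NS3 in pH 8.0 Tris/Tween buffer. Cleavage of an AMC peptide ran 15 min at room temperature, to about 20% conversion.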
# Potency is the fitted concentration of half-maximal effect.
structure (smiles),measurement,setting,value
N#CC1C(=O)Nc2scc(-c3ccc(-c4ccccc4O)cc3)c2C1=O (stereo not drawn),Potency,[1],inactive
same,Potency,[2],22.1 µM (active)
same,Potency,[3],3.93 µM (active)
Nc1c(N=Nc2ccc(-c3ccc(N=Nc4cc(S(=O)(=O)O)c5ccccc5c4N)cc3)cc2)cc(S(=O)(=O)O)c2ccccc12,Potency,[1],37.3 µM (active)
same,Potency,[3],2.51 µM (active)
C=C1CC23CCC4[C@@](C)(CCC[C@@]4(C)C(=O)O)C2CCC1C3 (stereo partly drawn),Potency,[3],39.3 µM (active)
CC12CCC3C(C)(C)C(O)CCC3(C)C1Cc1c(oc(C(=O)O)cc1=O)O2 (stereo not drawn),Potency,[3],24.3 µM (active)
CC1C/C=C/C=C\CCCCC(O)C/C=C/C(=O)O1 (stereo not drawn),Potency,[3],44.1 µM (active)
O=C(O)c1ccc(CCCc2ccc(OCCc3ccc(F)cc3)cc2)o1,Potency,[2],44.1 µM (active)
same,Potency,[4],49.4 µM (active)
same,Potency,[3],3.12 µM (active)
O=C(O)c1cnn(-c2nc3cc(OC(F)(F)F)c(Cl)cc3[nH]2)c1,Potency,[1],90.2 µM (active)
same,Potency,[2],40.3 µM (active)
same,Potency,[4],32 µM (active)
same,Potency,[3],12.7 µM (active)
O=C(/C=C/c1c(C(=O)O)[nH]c2cc(Cl)cc(Cl)c12)Nc1ccccc1,Potency,[1],inactive
same,Potency,[2],44.1 µM (active)
same,Potency,[4],44.1 µM (active)
same,Potency,[3],2.78 µM (active)
CC(C)C1=CCC(C)(O)C(OC2OC(CO)C(O)C(O)C2O)C1 (stereo not drawn),Potency,[1],inactive
same,Potency,[3],27.3 µM (active)
CC(C)C(=O)c1cn(CC(=O)COc2ccc(Oc3ccccc3)cc2)c2ccc(C(=O)O)cc12,Potency,[1],inactive
same,Potency,[2],44.1 µM (active)
same,Potency,[4],44.1 µM (active)
same,Potency,[3],8.79 µM (active)
NCc1ccc(OCCCc2sc(-c3ccc4c(c3)/C(=N/Nc3nc5ccccc5s3)CCC4)nc2C(=O)O)cc1,Potency,[3],13.9 µM (active)
CC(C)N=c1cc2n(-c3ccc(Cl)cc3)c3ccccc3nc-2cc1Nc1ccc(Cl)cc1,Potency,[1],inactive
same,Potency,[5],0.607 µM (active)
CCOc1c2c(c(OCC)c3ccccc13)C(=O)N(c1ccc(CC(=O)NS(=O)(=O)c3ccccc3)cc1)C2,Potency,[1],inactive
same,Potency,[2],44.1 µM (active)
same,Potency,[4],44.1 µM (active)
same,Potency,[3],4.94 µM (active)
CC(=O)O[C@@H]1C[C@]2(C)[C@@]3(CCC4[C@@]5(C)CC[C@H](O[C@@H]6O[C@H](C(=O)O)[C@@H](O)[C@H](O[C@@H]7O[C@H](CO)[C@H](O)[C@H](O)[C@H]7O[C@@H]7O[C@@H](C)[C@H](O)[C@@H](O)[C@H]7O[C@@H]7OC[C@](O)(CO)[C@H]7O)[C@H]6O[C@@H]6O[C@H](CO)[C@H](O)[C@H](O)[C@H]6O)C(C)(C)C5CC[C@]42C)O[C@@H](O)[C@]12C3CC(C)(C)[C@@H](OC(=O)/C=C/c1ccc(O)c(O)c1)[C@@H]2OC(=O)/C=C/c1ccccc1 (stereo partly drawn),Potency,[2],10.5 µM (active)
same,Potency,[4],7.42 µM (active)
same,Potency,[3],3.32 µM (active)
CC(C)c1cc2c(c(O)c1O[C@@H]1O[C@H](CO)[C@@H](O)[C@H](O)[C@H]1O)CC1(O)CCC(O)C(C)(C)C1CC2 (stereo partly drawn),Potency,[3],17.1 µM (active)
CC1(C)CCC(C)(C)c2cc3c(cc21)Sc1ccccc1N=C3c1ccc(C(=O)O)cc1,Potency,[2],7.84 µM (active)
same,Potency,[3],1.56 µM (active)
CC(=O)c1c(C)cc(O)cc1O[C@@H]1O[C@H](CO)[C@@H](O)[C@H](O)[C@H]1O,Potency,[3],30.6 µM (active)
Cc1nn(C)c(COc2ccc(N3CCN(S(=O)(=O)N(C)C)CC3)cc2)c1-c1cccc2c(CCCOc3cccc4ccccc34)c(C(=O)O)n(CCN3CCOCC3)c12,Potency,[3],1.75 µM (active)
CC(C)(O)C1CC=C(C(=O)OCC2OC(Oc3c(O)cc(C(=O)O)cc3O)C(O)C(O)C2O)CC1 (stereo not drawn),Potency,[2],inactive
OC[C@H]1O[C@@H](Oc2ccc(O)c3cccc(O)c23)[C@H](O)[C@@H](O)[C@@H]1O,Potency,[3],4.85 µM (active)
C=C1CC[C@@H]2[C@](C)(CO[C@@H]3O[C@H](CO)[C@@H](O)[C@H](O)[C@H]3O)CCC[C@@]2(C)[C@@H]1CCC1=CCOC1=O,Potency,[1],inactive
